Data: the supplement of paper PMC4022240
± gives the standard deviation.

Tests used:
Assay in all cases: peptide microarray binding signal (635 nm), min-max normalized on array (fraction of array maximum); higher = stronger binding
[1] = molecular target: T1, HaloTag-ATRX ADD domain (163-292)
T1 chain: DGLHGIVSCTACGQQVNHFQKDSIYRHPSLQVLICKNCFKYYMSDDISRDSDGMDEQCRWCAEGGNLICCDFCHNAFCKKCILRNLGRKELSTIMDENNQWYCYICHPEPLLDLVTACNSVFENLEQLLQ
Summary of the method: (§1)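 Triplicate spots of histone 13-mer peptide–cellulose conjugates with a Cy3 tracer were printed on nitrocellulose and probed for 1 h at 4°C with biotin-labelled HaloTag reader fusions (10 nM to 1 μM) plus streptavidin-Alexa Fluor 647 or rabbit histone antibodies (1:10,000 to 1:2,000) plus anti-rabbit Alexa 647. An Axon GenePix 4000B read the 635 nm channel. Binding signal is the spot-triplicate mean intensity after min-max scaling within each library.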

[2] = molecular target: HaloTag-ING2 PHD (mouse Ing2 200-280)
Summary of the method: as §1

[3] = molecular target: anti-H3K4me3 antibody ab8580
Summary of the method: as §1

[4] = molecular target: anti-H3K9me3 antibody ab8898
Summary of the method: as §1

[5] = peptide region: H3 20-32, peptide modifications: H3T22ph H3K23me2, binder concentration: 1:2,000 dilution
[6] = peptide region: H3 20-32, peptide modifications: H3T22ph H3K23me2, binder concentration: 1:10,000 dilution
[7] = peptide region: H3 30-42, peptide modifications: H3K36me2 H3K37me1, binder concentration: 1:2,000 dilution
[8] = peptide region: H3 30-42, peptide modifications: H3K36me2 H3K37me1, binder concentration: 1:10,000 dilution
[9] = peptide region: H3 30-42, peptide modifications: H3K36me2, binder concentration: 1:2,000 dilution
[10] = peptide region: H3 30-42, peptide modifications: H3K36me2, binder concentration: 1:10,000 dilution
[11] = peptide region: H3 30-42, peptide modifications: H3K36me3 H3K37ac, binder concentration: 1:2,000 dilution
[12] = peptide region: H3 30-42, peptide modifications: H3K36me3 H3K37ac, binder concentration: 1:10,000 dilution
[13] = peptide region: H3 30-42, peptide modifications: H3K36ac H3K37ac, binder concentration: 1:2,000 dilution
[14] = peptide region: H3 30-42, peptide modifications: H3K36ac H3K37ac, binder concentration: 1:10,000 dilution
[15] = peptide region: H3 30-42, peptide modifications: H3K36me1 H3K37me2, binder concentration: 1:2,000 dilution
[16] = peptide region: H3 30-42, peptide modifications: H3K36me1 H3K37me2, binder concentration: 1:10,000 dilution
[17] = peptide region: H3 30-42, peptide modifications: H3K36me2 H3K37ac, binder concentration: 1:2,000 dilution
[18] = peptide region: H3 30-42, peptide modifications: H3K36me2 H3K37ac, binder concentration: 1:10,000 dilution
[19] = peptide region: H3 30-42, peptide modifications: H3K36ac H3K37me1, binder concentration: 1:2,000 dilution
[20] = peptide region: H3 30-42, peptide modifications: H3K36ac H3K37me1, binder concentration: 1:10,000 dilution
[21] = peptide region: H3 30-42, peptide modifications: H3K36me1 H3K37ac, binder concentration: 1:2,000 dilution
[22] = peptide region: H3 30-42, peptide modifications: H3K36me1 H3K37ac, binder concentration: 1:10,000 dilution
[23] = peptide region: H3 30-42, peptide modifications: H3K36me3, binder concentration: 1:2,000 dilution
[24] = peptide region: H3 30-42, peptide modifications: H3K36me3, binder concentration: 1:10,000 dilution

LATKAARKSAPAT [H3 20-32 L A Tph Kme2 A A R K S A P A T]
peptide microarray binding signal ([1]; peptide region: H3 20-32, peptide modifications: H3T22ph H3K23me2, binder concentration: 50 nM): 0.004921 ± 4.8e-05 | peptide microarray binding signal ([1]; peptide region: H3 20-32, peptide modifications: H3T22ph H3K23me2, binder concentration: 500 nM): 0.00605 ± 0.00026 | peptide microarray binding signal ([2]; peptide region: H3 20-32, peptide modifications: H3T22ph H3K23me2, binder concentration: 10 nM): 0.0107 ± 0.0003 | peptide microarray binding signal ([2]; peptide region: H3 20-32, peptide modifications: H3T22ph H3K23me2, binder concentration: 100 nM): 0.00893 ± 0.00037 | peptide microarray binding signal [3, 5]: 0.00359 ± 3.6e-05 | peptide microarray binding signal [3, 6]: 0.00268 ± 0.00016 | peptide microarray binding signal [4, 5]: 0.00201 ± 8.1e-05 | peptide microarray binding signal [4, 6]: 0.00196 ± 1.8e-05

PATGGVKKPHRYR [H3 30-42 P A T G G V Kme2 Kme P H R Y R]
peptide microarray binding signal ([1]; peptide region: H3 30-42, peptide modifications: H3K36me2 H3K37me1, binder concentration: 50 nM): 0.00476 ± 8.1e-05 | peptide microarray binding signal ([1]; peptide region: H3 30-42, peptide modifications: H3K36me2 H3K37me1, binder concentration: 500 nM): 0.0141 ± 0.0045 | peptide microarray binding signal ([2]; peptide region: H3 30-42, peptide modifications: H3K36me2 H3K37me1, binder concentration: 10 nM): 0.00913 ± 0.0015 | peptide microarray binding signal ([2]; peptide region: H3 30-42, peptide modifications: H3K36me2 H3K37me1, binder concentration: 100 nM): 0.00376 ± 0.0011 | peptide microarray binding signal [3, 7]: 0.000774 ± 0.00022 | peptide microarray binding signal [3, 8]: 0.00622 ± 0.002 | peptide microarray binding signal [4, 7]: 0.00214 ± 0.00062 | peptide microarray binding signal [4, 8]: 0.00208 ± 0.00019

PATGGVKKPHRYR [H3 30-42 P A T G G V Kme2 K P H R Y R]
peptide microarray binding signal ([1]; peptide region: H3 30-42, peptide modifications: H3K36me2, binder concentration: 50 nM): 0.00417 ± 0.0002 | peptide microarray binding signal ([1]; peptide region: H3 30-42, peptide modifications: H3K36me2, binder concentration: 500 nM): 0.00919 ± 0.00057 | peptide microarray binding signal ([2]; peptide region: H3 30-42, peptide modifications: H3K36me2, binder concentration: 10 nM): 0.0135 ± 0.0016 | peptide microarray binding signal ([2]; peptide region: H3 30-42, peptide modifications: H3K36me2, binder concentration: 100 nM): 0.0203 ± 0.0023 | peptide microarray binding signal [3, 9]: 0.0031 ± 0.00053 | peptide microarray binding signal [3, 10]: 0.00377 ± 0.00013 | peptide microarray binding signal [4, 9]: 0.00305 ± 0.00012 | peptide microarray binding signal [4, 10]: 0.00271 ± 7.1e-05

PATGGVKKPHRYR [H3 30-42 P A T G G V Kme3 Kac P H R Y R]
peptide microarray binding signal ([1]; peptide region: H3 30-42, peptide modifications: H3K36me3 H3K37ac, binder concentration: 50 nM): 0.00197 ± 6.4e-05 | peptide microarray binding signal ([1]; peptide region: H3 30-42, peptide modifications: H3K36me3 H3K37ac, binder concentration: 500 nM): 0.00643 ± 0.0006 | peptide microarray binding signal ([2]; peptide region: H3 30-42, peptide modifications: H3K36me3 H3K37ac, binder concentration: 10 nM): 0.00603 ± 7.6e-05 | peptide microarray binding signal ([2]; peptide region: H3 30-42, peptide modifications: H3K36me3 H3K37ac, binder concentration: 100 nM): 0.00128 ± 0.00011 | peptide microarray binding signal [3, 11]: 0.000566 ± 6.2e-05 | peptide microarray binding signal [3, 12]: 0.00856 ± 0.0042 | peptide microarray binding signal [4, 11]: 0.0143 ± 0.0012 | peptide microarray binding signal [4, 12]: 0.00617 ± 0.0014

PATGGVKKPHRYR [H3 30-42 P A T G G V Kac Kac P H R Y R]
peptide microarray binding signal ([1]; peptide region: H3 30-42, peptide modifications: H3K36ac H3K37ac, binder concentration: 50 nM): 0.00357 ± 6.3e-05 | peptide microarray binding signal ([1]; peptide region: H3 30-42, peptide modifications: H3K36ac H3K37ac, binder concentration: 500 nM): 0.00462 ± 8.3e-05 | peptide microarray binding signal ([2]; peptide region: H3 30-42, peptide modifications: H3K36ac H3K37ac, binder concentration: 10 nM): 0.00489 ± 0.00017 | peptide microarray binding signal ([2]; peptide region: H3 30-42, peptide modifications: H3K36ac H3K37ac, binder concentration: 100 nM): 0.00539 ± 0.00019 | peptide microarray binding signal [3, 13]: 0.00264 ± 0.00042 | peptide microarray binding signal [3, 14]: 0.003024 ± 2.6e-05 | peptide microarray binding signal [4, 13]: 0.00427 ± 0.00042 | peptide microarray binding signal [4, 14]: 0.00271 ± 0.00018

PATGGVKKPHRYR [H3 30-42 P A T G G V Kme Kme2 P H R Y R]
peptide microarray binding signal ([1]; peptide region: H3 30-42, peptide modifications: H3K36me1 H3K37me2, binder concentration: 50 nM): 0.00241 ± 8.1e-05 | peptide microarray binding signal ([1]; peptide region: H3 30-42, peptide modifications: H3K36me1 H3K37me2, binder concentration: 500 nM): 0.00529 ± 0.00037 | peptide microarray binding signal ([2]; peptide region: H3 30-42, peptide modifications: H3K36me1 H3K37me2, binder concentration: 10 nM): 0.00442 ± 0.00037 | peptide microarray binding signal ([2]; peptide region: H3 30-42, peptide modifications: H3K36me1 H3K37me2, binder concentration: 100 nM): 0.00709 ± 0.0016 | peptide microarray binding signal [3, 15]: 0.000245 ± 5.2e-06 | peptide microarray binding signal [3, 16]: 0.000571 ± 1.1e-05 | peptide microarray binding signal [4, 15]: 0.00337 ± 0.0001 | peptide microarray binding signal [4, 16]: 0.000865 ± 2.4e-05

PATGGVKKPHRYR [H3 30-42 P A T G G V Kme2 Kac P H R Y R]
peptide microarray binding signal ([1]; peptide region: H3 30-42, peptide modifications: H3K36me2 H3K37ac, binder concentration: 50 nM): 0.00094 ± 1.9e-05 | peptide microarray binding signal ([1]; peptide region: H3 30-42, peptide modifications: H3K36me2 H3K37ac, binder concentration: 500 nM): 0.000857 ± 1.5e-05 | peptide microarray binding signal ([2]; peptide region: H3 30-42, peptide modifications: H3K36me2 H3K37ac, binder concentration: 10 nM): 0.0544 ± 0.07 | peptide microarray binding signal ([2]; peptide region: H3 30-42, peptide modifications: H3K36me2 H3K37ac, binder concentration: 100 nM): 0.00354 ± 0.00098 | peptide microarray binding signal [3, 17]: 0.000529 ± 1.4e-05 | peptide microarray binding signal [3, 18]: 0.000685 ± 4.7e-05 | peptide microarray binding signal [4, 17]: 0.000438 ± 1.5e-05 | peptide microarray binding signal [4, 18]: 0.000461 ± 8.7e-06

PATGGVKKPHRYR [H3 30-42 P A T G G V Kac Kme P H R Y R]
peptide microarray binding signal ([1]; peptide region: H3 30-42, peptide modifications: H3K36ac H3K37me1, binder concentration: 50 nM): 0.00235 ± 2.8e-05 | peptide microarray binding signal ([1]; peptide region: H3 30-42, peptide modifications: H3K36ac H3K37me1, binder concentration: 500 nM): 0.00586 ± 0.00013 | peptide microarray binding signal ([2]; peptide region: H3 30-42, peptide modifications: H3K36ac H3K37me1, binder concentration: 10 nM): 0.00418 ± 0.00019 | peptide microarray binding signal ([2]; peptide region: H3 30-42, peptide modifications: H3K36ac H3K37me1, binder concentration: 100 nM): 0.0056 ± 0.00056 | peptide microarray binding signal [3, 19]: 0.00253 ± 0.00052 | peptide microarray binding signal [3, 20]: 0.00177 ± 5.8e-05 | peptide microarray binding signal [4, 19]: 0.0165 ± 0.003 | peptide microarray binding signal [4, 20]: 0.00265 ± 6.2e-05

PATGGVKKPHRYR [H3 30-42 P A T G G V Kme Kac P H R Y R]
peptide microarray binding signal ([1]; peptide region: H3 30-42, peptide modifications: H3K36me1 H3K37ac, binder concentration: 50 nM): 0.00263 ± 0.00011 | peptide microarray binding signal ([1]; peptide region: H3 30-42, peptide modifications: H3K36me1 H3K37ac, binder concentration: 500 nM): 0.0039 ± 5.6e-05 | peptide microarray binding signal ([2]; peptide region: H3 30-42, peptide modifications: H3K36me1 H3K37ac, binder concentration: 10 nM): 0.00298 ± 3.3e-05 | peptide microarray binding signal ([2]; peptide region: H3 30-42, peptide modifications: H3K36me1 H3K37ac, binder concentration: 100 nM): 0.00354 ± 8.3e-05 | peptide microarray binding signal [3, 21]: 0.00145 ± 6.2e-05 | peptide microarray binding signal [3, 22]: 0.00137 ± 5.4e-05 | peptide microarray binding signal [4, 21]: 0.00163 ± 7.6e-05 | peptide microarray binding signal [4, 22]: 0.00127 ± 2.5e-05

PATGGVKKPHRYR [H3 30-42 P A T G G V Kme3 K P H R Y R]
peptide microarray binding signal ([1]; peptide region: H3 30-42, peptide modifications: H3K36me3, binder concentration: 50 nM): 0.00574 ± 0.00018 | peptide microarray binding signal ([1]; peptide region: H3 30-42, peptide modifications: H3K36me3, binder concentration: 500 nM): 0.007429 ± 7.1e-05 | peptide microarray binding signal ([2]; peptide region: H3 30-42, peptide modifications: H3K36me3, binder concentration: 10 nM): 0.0195 ± 0.00025 | peptide microarray binding signal ([2]; peptide region: H3 30-42, peptide modifications: H3K36me3, binder concentration: 100 nM): 0.02445 ± 0.00017 | peptide microarray binding signal [3, 23]: 0.00383 ± 0.00027 | peptide microarray binding signal [3, 24]: 0.00468 ± 0.00012 | peptide microarray binding signal [4, 23]: 0.0031 ± 0.00028 | peptide microarray binding signal [4, 24]: 0.00219
